Assay results reported in PubChem BioAssay (NCATS).
Results filed as inconclusive are left out. Active and inactive are the calls of the source. Calls come from the whole dose curve; as a rule, active = well fitted inhibition curve with a large enough effect; inconclusive = small, poorly fitted or top-dose-only effect; inactive = flat fitted curve, though single readings scatter.

What was measured:
Experiment in all cases: qHTS profiling for inhibitors of Plasmodium falciparum proliferation (AID 504749); note: nearly all actives have a fitted effect of over 60% in size
Details in all cases: P. falciparum in erythrocytes, SYBR Green DNA, 72 h; series mostly up to 28.7 µM
ATS95 = system: ATS95
In short: (§1)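 Each compound contacts P. falciparum-infected red blood cells for 72 h at 37 C; lysis buffer (Tris, EDTA, saponin, Triton X, SYBR Green I) is added and fluorescence measured next morning; values normalized to controls.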

C2A = system: C2A
In short: as §1

CP215 = system: CP215
In short: as §1

CP237 = system: CP237
In short: as §1

CP238 = system: CP238
In short: as §1

CP250 = system: CP250
In short: as §1

CP256 = system: CP256
In short: as §1

CP262 = system: CP262
In short: as §1

CP265 = system: CP265
In short: as §1

CP268 = system: CP268
In short: as §1

CP269 = system: CP269
In short: as §1

CP305 = system: CP305
In short: as §1

CP325 = system: CP325
In short: as §1

CP329 = system: CP329
In short: as §1

CP335 = system: CP335
In short: as §1

Dd2 = system: Dd2
In short: as §1

ECU = system: ECU
In short: as §1

P93_24 = system: P93_24
In short: as §1

PAD = system: PAD
In short: as §1

SC27B = system: SC27B
In short: as §1

Measured: Potency
Potency is the fitted concentration of half-maximal effect.

CCN1C[C@]2(COC)[C@H](O)C[C@H](OC)[C@]34C1C([C@H](OC)[C@H]23)[C@]1(OC(C)=O)C2[C@@H](OC(=O)c3ccccc3)C(O)(C[C@H]24)[C@@H](OC)[C@@H]1O
inactive: all assays above

O=C(O)c1ccccc1-c1c2cc(Br)c(=O)cc-2oc2[c]([Hg])c(O)c(Br)cc12
inactive: all assays above

CC(C)[C@@]1(NC(=O)[C@H]2CC3c4cccc5[nH]cc(c45)C[C@H]3N(C)C2)O[C@@]2(O)C3CCCN3C(=O)[C@@H](Cc3ccccc3)N2C1=O (stereo not given in full)
active: ATS95 3.16 µM | C2A 6.31 µM | CP215 5.36 µM | CP237 1.26 µM | CP238 3.98 µM | CP250 12.6 µM | CP256 7.94 µM | CP262 12 µM | CP265 4.47 µM | CP268 10.7 µM | CP269 4.26 µM | CP305 6.75 µM | CP325 9.53 µM | CP329 13.5 µM | CP335 3.79 µM | Dd2 2.82 µM | ECU 1.41 µM | P93_24 0.891 µM | PAD 1.12 µM | SC27B 2 µM
